Results reported in ChEMBL document CHEMBL3988442, “University of Dundee, Small-Polar-MMV Screening Library” (2021).
About 13,000 (27%) of roughly 48,000 compounds showed an effect of 50% or more. This is one part of the list.

tested on: Wolbachia pipientis; assay: Anti-Wolbachia Cell-Based Screen; assay type: functional; design: scale not given: in the data most compounds retested in dose-response had high values; settings: 5 µM

Row | Structure (SMILES) | Percent Effect
1 | Cc1nc(C)c(C(=O)Nc2cc(N3CCC(C)CC3)ncn2)s1 | 1.923%
2 | Cc1nn(C)c(C)c1C1COCCN1C(=O)CC(C)(C)C (stereo not drawn) | -9.995%
3 | CCCn1nccc1-c1nccnc1CC1CCN(C(C)=O)C1 (stereo not drawn) | 94.67%
4 | CCN1CCC(CNC(=O)c2cc(Cl)c[nH]2)CC1 | 93.05%
5 | CS(=O)(=O)N1CCC2(CC1)COC(COc1cccnc1)C2.O=C(O)C(F)(F)F (stereo not drawn) | -9.864%
6 | Cc1ccccc1C(NC(=O)CNC(=O)c1ccoc1C)C(C)C (stereo not drawn) | -4.038%
7 | CN(C)CC(O)Cn1cc(NCc2ccc(Br)cc2)cn1 (stereo not drawn) | 110.4%
8 | CCCn1cc(-c2cc(C(=O)N(C)C)c3cccc(C)c3n2)cn1 | 108.4%
9 | CNS(=O)(=O)c1cccc(C(C)NCc2ccco2)c1 (stereo not drawn) | -0.2197%
10 | O=C(c1cnc2n1CCCC2)N1CCCC1 | 17.49%
11 | CCc1ccc(C2COCCN2C(=O)NCc2cccc(C#N)c2)o1 (stereo not drawn) | -15.12%
12 | CC(C)(O)c1cn(C2CCN(C(=O)CCC3CCCC3)CC2)nn1 | 7.362%
13 | CCOCc1ccccc1NC(=O)NCC(C)(O)c1cc(C)oc1C (stereo not drawn) | -7.22%
14 | N[C@H]1CN(C(=O)c2ccc(CO)cc2)C[C@@H]1C1CC1 | -11.41%
15 | Cn1nc(C#N)c2c1CN(C(=O)c1ccnnc1)CCC2 | -0.2276%
16 | O=C(c1cccc(CNC/C=C/c2ccccc2)c1)N1CCCC1 | -7.138%
17 | COCc1nc(C2CC2)nn1-c1ccccc1Cl | -16.97%
18 | Cc1noc(C)c1C(=O)N1Cc2ncn(C)c2C(COCC2CC2)C1.O=C(O)C(F)(F)F (stereo not drawn) | 110.4%
19 | CC(=O)N1CCCN(C(=O)NCCNc2cnccn2)CC1 | 106.7%
20 | CCC[C@H]1CN(c2nccc(OC)n2)C[C@@H]1NC(=O)C1CCOCC1 | -2.049%
21 | Cn1cc(N2C(=O)CC[C@@H]3[C@H]2CCN3CC2CCOCC2)cn1.O=C(O)C(F)(F)F | 100.5%
22 | CC(Cc1ccco1)NC(=O)Nc1cnn(CC(N)=O)c1 (stereo not drawn) | 6.71%
23 | Cc1ccc(CNC(=O)NC2CCN(CC(F)F)CC2)cc1 | -0.1084%
24 | Cc1ccc(CN2CC[C@H]3C[C@H](C(=O)N4CCCO4)O[C@@H]3C2)o1.O=C(O)C(F)(F)F | -11.63%
25 | CC(C)n1cnnc1CN(C)CC1CCOC1 (stereo not drawn) | -3.944%
26 | COC(=O)CN1CC(c2nc(Cc3ccccc3)no2)C1.O=C(O)C(=O)O | -2.345%
27 | CN(C)Cc1ccc(C2CCCCN2C(=O)c2cccnn2)cc1 (stereo not drawn) | -5.621%

Row | Structure (SMILES) | Percent Effect
28 | CSc1ncccc1C(=O)N(CCO)Cc1ccccc1 | 110.2%
29 | CN(Cc1ccsc1)C(=O)c1cccc(F)c1 | 7.751%
30 | O=C(c1ccnnc1)N1C[C@@H]2CN(c3ncccn3)C[C@@H]2C1 | 15.26%
31 | CCOc1ccc(NC(=O)N(CCC#N)Cc2ccccn2)cc1F | -26.47%
32 | O=C1NC(c2ccccc2)=N[C@@]12CC[C@@H]1CN(Cc3nccs3)C[C@@H]12 | -1.68%
33 | COCCn1c(=O)n(Cc2ccccc2C)c2cc(C(=O)O)ccc21 | -8.391%
34 | CSCC1CCN(C(=O)c2ccccc2NCc2cccnc2)C1 (stereo not drawn) | 46.56%
35 | Cc1ccccc1CSCCn1nc2ccccn2c1=O | 8.414%
36 | CCOc1cccnc1C(=O)N1CC=C(c2ccc(O)cc2)CC1 | -4.198%
37 | CCCNS(=O)(=O)c1ccc(C(=O)NC(CC)c2cnn(C)c2)cc1 (stereo not drawn) | -2.749%
38 | O=C1CCC(=O)N1c1nn(Cc2ccccc2Cl)cc1Cl | 119%
39 | CC(CN1CCCC1=O)NC(=O)c1cc(-c2cccc(Cl)c2)no1 (stereo not drawn) | -44.82%
40 | Cc1ccc(C)c(CS(=O)(=O)CC(=O)N(C)Cc2cccc(F)c2)c1 | -31.79%
41 | CCc1[nH]c2c(CNc3cc(C)nc(NC)n3)cc(C)cc2c1C | 7.086%
42 | Cc1ccc2c(c1)SCC(=O)N2CC(=O)N1CCCC1c1nccs1 (stereo not drawn) | 15.48%
43 | Cc1cc(C)n(CC2CCCCN2C(=O)c2ccc(C(N)=O)cc2)n1 (stereo not drawn) | 111.1%
44 | NC(=O)c1cnc(-c2ccccc2)nc1CCNC(=O)CN1CCCC1 | 124.4%
45 | COCCN1CCN(CCCS(C)(=O)=O)CC1C (stereo not drawn) | 0.5325%
46 | Cn1c(CN2CCOCC2)nnc1C1CCN(C(=O)C2CCCC2)CC1 | -7.454%
47 | CCn1nc(C)c(CN(CCOC)C(=O)c2cnc(C)nc2O)c1C | -5.757%
48 | CC(C)c1nc(CNc2ccc(N3CCC(CO)CC3)cn2)cs1 | 0.232%
49 | Cc1ccc(OCC(C)NS(C)(=O)=O)cc1 (stereo not drawn) | 1.319%
50 | Cn1cnc2c1C(C(=O)N1CCOCC1)N(C(=O)c1ccccc1)CC2 (stereo not drawn) | 1.78%
51 | Cc1[nH]c2c(F)cccc2c1CC(=O)NCCCc1csc(N)n1 | -2.894%
52 | COc1ccc(-c2cc(=O)n3c(n2)CCCCC3)cc1 | 99.63%
53 | O=C(c1ccc2c(c1)[nH]c(=O)n2C1CCCC1)N1CCCSCC1 | -3.459%
